GBA mod: Glucocerebrosidase. Lysosomal acid glucosylceramidase (Homo sapiens), P04062. purified enzyme, resorufin glucoside fluorescence (screen aimed at inhibitors), 20 min. 48,000 tested, 1.1% active. AID 360, 2006. Potency, µM; in the data active = potency below about 15 µM; inconclusive = mostly about 16 µM to 33 µM;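 also: the screen sought inhibitors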
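Normal human glucocerebrosidase (0.2 nM final) was assayed with resorufin β-D-glucopyranoside (30 uM final) in 50mM citric acid/KH2PO4, 10mM sodium taurocholate, 0.01% tween-20, pH 5.9. Compounds were titrated; fluorescence (Ex 548, Em 600) read after 20 min at RT.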
DNA Pol III inh: qHTS Assay for Inhibitors of DNA Polymerase III Holoenzyme System; reconstituted DNA polymerase III holoenzyme replication, biochemical; Potency, µM (top dose mostly 57.1 µM); 71,000 tested, 0.25% active; AID 603, 2007
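Reconstituted *E. coli* holoenzyme (0.35 nM Pol III, 1 nM beta, 154 nM SSB, 2 nM primase) was preincubated with compound for 15 min at RT. Synthesis on 1.4 nM ssM13Gori ran 35 min, then was stopped with PicoGreen/EDTA and read as dsDNA fluorescence.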
BRCT PPI red: qHTS Assay for Inhibitors of BRCT-Phosphoprotein Interaction (Red Fluorophore); 75,000 tested, 0.03% active; Potency, µM (top dose mostly 76.9 µM), most hits filed as inhibitors; AID 892, 2007; BRCT-phosphopeptide binding, red fluorescence polarization; Breast cancer type 1 susceptibility protein (Homo sapiens), P38398
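Fluorescence polarization: 100 nM His-tagged BRCA1 BRCT with 100 nM TAMRA-labelled phospho-BACH1 decapeptide, phosphate buffer pH 7.3 with 150 mM NaCl, DTT, 0.01% Tween 20; 12 min RT. Binding inhibition seen as FP decrease.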
Hsp90 Hop PPI: qHTS Assay for Disrupters of an Hsp90 Co-Chaperone Interaction; AlphaScreen TPR2A-His6 binding biotin-Hsp90 C-terminal peptide; Potency, µM (titrated, usually from 57 µM); 71,000 tested, 0.44% active; active = well fitted curve in either direction with a large enough effect; inconclusive = small, poorly fitted or top-dose-only effect, or another doubt
BRCT inh green: qHTS Assay for Inhibitors of BRCT-Phosphoprotein Interaction (Green Fluorophore). 75,000 tested, 0.05% active. AID 875, 2007. BRCA1 BRCT-phosphopeptide binding, green fluorescence polarization. Potency, µM (top dose mostly 76.9 µM), hits mostly inhibitors
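Compounds were incubated for 12 min at room temperature with a complex of 100 nM fluorescein-tagged pBACH1 decapeptide and 250 nM His-tagged BRCT protein. Buffer was phosphate pH 7.3 with EDTA, DTT and Tween 20. Disruption of binding lowers the polarization signal.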
TsaE inh: qHTS Assay for Inhibitors of YjeE; AID 605, 2007; Potency, µM; purified YjeE enzyme, qHTS inhibition assay; tRNA threonylcarbamoyladenosine biosynthesis protein TsaE (Escherichia coli (strain …; 71,000 tested, 0.05% active
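Fluorescence polarization of a BODIPY Texas Red–ADP probe (2 uM) bound to purified YjeE (10 uM) was read after 15 min room-temperature incubation with compounds. Loss of polarization marks inhibitors; ADP serves as titrated control.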
Each line names hits and unclear results; the compound was inactive in the other large screens. A selection: hits, their analogues and other compounds. The true share with any hit is near 1.2%. Unless noted, calls follow the shape of the dose curve; as a rule, active = well fitted curve in the direction sought with a large enough effect; inconclusive = small, poorly fitted or top-dose-only effect, or another doubt; inactive = no such curve, though single readings can be large; an effect the other way counts as inactive or inconclusive.

COCCn1c(=O)c(-c2ccc(Cl)cc2)nc2cnc(N3CCNCC3)nc21	none (no result: GBA mod)
CC(C)(C)C(=O)Nc1ccc(-c2cn3ccsc3n2)cc1	none
CCCC12CN3CC(C)(CN(C1)C3c1ccc(OC)cc1)C2=O (stereo unspecified)	none (no result: GBA mod)
CN1CCN(CC(C)(C)NS(=O)(=O)c2ccc(Cl)cc2)CC1	GBA mod 14
CCN(CC)S(=O)(=O)c1ccc2c(c1)c(=O)c(C(=O)NCCN(C)CCc1ccccc1)cn2C	GBA mod 5.6, Hsp90 Hop PPI inconclusive
Oc1cc(O)c2c(c1)O[C@H](c1ccc(O)c(O)c1)[C@@H](O)[C@@H]2c1c(O)cc(O)c2c1O[C@@H](c1ccc(O)c(O)c1)[C@H](O)C2	DNA Pol III inh 0.63µM (no result: GBA mod)
Cc1ccc(S(=O)(=O)CCc2nnc(NC(=O)c3cnccn3)s2)cc1	none
CCCn1c(=N)n(CC(O)COc2cccc(C)c2)c2ccccc21 (stereo unspecified)	GBA mod 12
COc1cccc2c1C(=O)c1c(O)c3c(c(O)c1C2=O)C[C@](O)(C(=O)CO)C[C@H]3O[C@@H]1C[C@H](N)[C@H](O)[C@H](C)O1	DNA Pol III inh 0.79µM, BRCT PPI red inconclusive (no result: GBA mod)
CC(C)[C@@H](CC(=O)N[C@@H]1CCCC[C@H]1C(=O)N[C@H](CC(=O)N[C@@H](CCC(=O)O)CC(=O)O)Cc1c[nH]c2ccccc12)NC(=O)C[C@H](Cc1c[nH]c2ccccc12)NC(=O)[C@@H]1CNCC[C@H]1N	Hsp90 Hop PPI 16µM (no result: GBA mod, BRCT PPI red, BRCT inh green)
c1coc(CNc2nc(N3CCCCC3)nc3ccccc23)c1	GBA mod 9.6
Clc1ccc(OCc2nc(-c3ccccn3)n[nH]2)cc1	Hsp90 Hop PPI 16µM
C[N+](C)(C)CC(=O)N/N=C\c1ccncc1	none (no result: GBA mod)
CCOC(=O)CNc1c(-c2ccc(O)cc2)nc2ccc(Cl)cn12	GBA mod 4.1
O=c1c(CCc2ccccc2)nc2cnc(Oc3ccccc3)nc2n1C1CC1	none (no result: GBA mod)
C=CCN1CCc2c(cc(O)c(O)c2Br)[C@H](c2ccccc2)C1	Hsp90 Hop PPI 10µM (no result: GBA mod)
CN1CCc2cc(O)c(O)cc2[C@H](c2ccccc2)C1	none (no result: GBA mod)
O=C(Oc1ccccc1OC(=O)N1CCOCC1)N1CCOCC1	Hsp90 Hop PPI inconclusive
CC(C)(C)c1csc(NC(=O)c2ccc(Cl)s2)n1	GBA mod 15
CC(Oc1ccc(Cl)cc1Cl)c1nc(-c2ccccn2)no1 (stereo unspecified)	none (no result: GBA mod)
Cc1cc(NC(=O)CSc2nc3c(c(-c4cccnc4)c2C#N)CCC3)no1	DNA Pol III inh 3.2µM (no result: GBA mod)
O=C(Oc1ccc(OC(=O)N2CCOCC2)cc1)c1ccccc1	GBA mod 8
COc1cccc(Nc2ncc3nc(-c4ccc(Cl)cc4)c(=O)n(C[C@H]4CCCO4)c3n2)c1	none (no result: GBA mod)
COc1cccc(Nc2ncc3nc(-c4ccccc4)c(=O)n(C[C@H]4CCCO4)c3n2)c1	Hsp90 Hop PPI 13µM (no result: GBA mod)
CCn1c(CSc2nnc3ccccn23)nc2cc(C(=O)O)ccc21	GBA mod inconclusive
Oc1c(CN2CCc3ccccc3C2)cc(Cl)c2cccnc12	none (no result: GBA mod)
COc1ccc(OC)c2c(=S)c3ccccc3[nH]c12	none (no result: GBA mod)
CSc1nc2nc(-c3ccccc3)cc(C(F)(F)F)n2n1	GBA mod 11
Nc1nc(Nc2cccc3ccccc23)nc(C2CCCC2=O)n1 (stereo unspecified)	GBA mod 1.5
CC1CCc2cccc3c2N1c1cc(C#N)c(C#N)cc1O3 (stereo unspecified)	GBA mod 5, Hsp90 Hop PPI inconclusive
CCCSC1=N/C(=C\C=C\c2ccco2)C(=O)S1	DNA Pol III inh 1.3µM (no result: GBA mod)
N#CC1=C(N)C(C#N)(C#N)[C@H](c2c(F)cccc2F)[C@H]2CC3(CC=C12)OCCO3	GBA mod 14
O=C(Nc1nc(-c2ccc3c(c2)OCO3)cs1)C1COc2ccccc2O1 (stereo unspecified)	none (no result: GBA mod)
Cc1nnc(SCC2=C(C(=O)O)N3C(=O)[C@@H](NC(=O)Cn4cnnn4)[C@@H]3SC2)s1	none (no result: GBA mod)
COc1cccc(OC)c1OCCCc1c(C)n[nH]c1C	none
CCCc1nc2ccccc2c(C(=O)OC2CCOC2=O)c1CC (stereo unspecified)	GBA mod 12
Cc1cc(N)c2cc(OCCOc3ccc4nc(C)cc(N)c4c3)ccc2n1	none (no result: GBA mod, DNA Pol III inh, Hsp90 Hop PPI, TsaE inh)
O=C1C(C=NCCCn2ccnc2)=C(O)c2ccccc21	Hsp90 Hop PPI 3.2µM (no result: GBA mod)
CC(=NCCCn1ccnc1)C1=C(O)c2ccccc2C1=O	Hsp90 Hop PPI 13µM
Clc1ccccc1-c1nccc(NCc2cccs2)n1	none (no result: GBA mod)
COc1ccc2c3c(cccc13)NN=C2C	DNA Pol III inh 32µM
CCNc1ncc2nc(-c3ccc(F)cc3)c(=O)n(-c3ccc(OC)cc3)c2n1	none (no result: GBA mod)
CCC12CN3CC(CC)(CN(C1)C3c1ccc(OC(C)C)cc1)C2=O (stereo unspecified)	GBA mod 4.3
Cc1cc2n(n1)C(c1sccc1C)Nc1ccccc1-2 (stereo unspecified)	Hsp90 Hop PPI inconclusive
O=S(=O)(Nc1cccnc1)c1cccc2cccnc12	none (no result: GBA mod)
N#Cc1nc(Cc2cccc3ccccc23)oc1NCCCN1CCOCC1	none
COc1cccc2c1C(=O)c1c(O)c3c(c(O)c1C2=O)C[C@@](O)(C(=O)CO)C[C@H]3O[C@H]1C[C@@H](N)[C@H](O)[C@@H](C)O1.[W]	DNA Pol III inh inconclusive (no result: GBA mod)
O=S(=O)(Nc1ccc(-c2cn3ccsc3n2)cc1)c1ccc2c(c1)OCCO2	GBA mod 15
CN(CCNC(=O)C1CC(=O)N(c2ccc(F)c(Cl)c2)C1)Cc1ccccc1 (stereo unspecified)	GBA mod 15
O=C(O)[C@H]1CCCNC1	none (no result: GBA mod)
Cc1c(O)ccc2c1OCO2	none (no result: GBA mod, DNA Pol III inh, Hsp90 Hop PPI, TsaE inh)
O=C(/C=C/c1ccccc1)N1CCCC1CO (stereo unspecified)	none (no result: GBA mod, DNA Pol III inh, Hsp90 Hop PPI, TsaE inh)
CCc1nc2ccccc2c(C(=O)OC2CCOC2=O)c1C (stereo unspecified)	GBA mod inconclusive
COc1ccc2ccccc2c1C1CC(=O)N2CN(C)CSC2=C1C#N (stereo unspecified)	GBA mod 14
CC1C2CCC3C4CC=C5CC(N(C)C)CC[C@@]5(C)C4CC[C@@]32CN1C (stereo partly specified)	none (no result: GBA mod, DNA Pol III inh, Hsp90 Hop PPI, TsaE inh)
COC(=O)c1sccc1NC(=O)c1ccc(OC)cc1	none
CCOC(=O)N1CCN(c2cc(NCCC(=O)O)c3c4c(onc24)-c2ccccc2C3=O)CC1	Hsp90 Hop PPI inconclusive
O=C1SC(SCc2ccccc2)=N/C1=C\c1ccco1	none
COc1ccccc1CN1CC[C@@]2(CCCN(C(=O)c3ccco3)C2)C1	none (no result: GBA mod)
O=C(CN(C(=O)CNS(=O)(=O)c1ccccc1)c1ccc2c(c1)OCCO2)NC1CCCCC1	GBA mod 12
Cc1noc(C)c1S(=O)(=O)Nc1ccc(C(=O)NC2CCCCCC2)cc1	GBA mod 5.8
